From PubChem BioAssay
In the library only some 21% were active in any assay of this set; here they are far more common.
Pf growth 48h – inhibits P. falciparum growth in the first generation, 48 h | P. falciparum luciferase growth in erythrocytes, 48 h | 310,000 compounds, 5.9% hits | Potency, µM (series often up to 28.7 µM), actives largely listed as inhibitors | AID 504832
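Luciferase-expressing P. falciparum in infected erythrocytes (2% hematocrit, 0.1% parasitemia final) in RPMI 1640/0.5% Albumax were exposed to compound for 48 hours at 37 C, 5% CO2; growth read as luminescence.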
CHX counter – counter-screen for Shiga toxin inhibitors: cycloheximide protein synthesis inhibition. cell reporter, cycloheximide protein synthesis inhibition counterscreen. max response, %. 300,000 compounds, 12% hits. AID 2314; in the data active = max response mostly above about 13%, no sharp cut-off; inactive = mostly below about 14%; note: read at 38.3 µM for the half of the compounds with a filed dose
Pf growth 96h – inhibits malaria parasite growth, 96 h. AID 504834. Potency, µM (top dose mostly 28.7 µM), actives largely listed as inhibitors. 320,000 compounds, 6.9% hits. P. falciparum luciferase reporter growth, 96 h
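P. falciparum expressing integrated firefly luciferase, in erythrocytes at 2% hematocrit, 0.05% parasitemia, incubated with compounds 96 h at 37 C, 5% CO2. Growth inhibition read as loss of luminescence; two-generation exposure targets delayed-death apicoplast inhibitors.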
Shiga inhibitor – Shiga toxin inhibition | Vero cells, Shiga toxin protein synthesis inhibition reporter | inhibition, % at 38.7 µM | 290,000 compounds, 9.2% hits | AID 2315; in the data active = inhibition mostly above about 28%, no sharp cut-off; inactive = mostly below about 43%
Hits are given with their value; . = inactive; ? = inconclusive; / = not tested or not shown. Unless noted, calls come from the whole dose curve; as a rule, active = well fitted inhibition curve with a large enough effect; inconclusive = small, poorly fitted or top-dose-only effect, or another doubt; inactive = no such curve, though single readings can be large or run the other way.

SMILES | Pf growth 48h | CHX counter | Pf growth 96h | Shiga inhibitor
COc1ccc(-n2ncc3c(N4CCN(Cc5ccccc5)CC4)ncnc32)cc1 | . | . | ? | .
Cc1ccc(-n2c(-c3ccccc3)n[nH]c2=S)cc1 | . | . | . | .
Cc1ccccc1-c1nc(CN2CCC(C(=O)O)CC2)c(C)o1 | / | . | ? | .
O=C(Cc1ccc(S(=O)(=O)N2CCOCC2)s1)NCCc1ccc(F)cc1 | ? | / | . | /
O=C(Nc1cccc(S(=O)(=O)N2CCCCC2)c1)c1ccc(S(=O)(=O)C(F)F)cc1 | ? | . | ? | .
CC(CC(=O)Nc1nccs1)c1ccccc1 (configuration not stated) | ? | . | ? | .
CCN=C1SC(CC(=O)Nc2ccc(N3CCOCC3)cc2)C(=O)N1CC (configuration not stated) | . | . | / | .
Cc1ccc(C(C)C)c(OCC#CCN2CCOCC2)c1 | . | . | . | /
CC(C(=O)NCc1ccc2c(c1)OCO2)N1c2cccc3cccc(c23)S1(=O)=O (configuration not stated) | ? | . | . | .
CN1CCN(c2nc3c(c(=O)n(C)c(=O)n3C)n2Cc2ccccc2)CC1 | . | . | . | /
Cc1nnc(NC(=O)C(C)Sc2nnc(-c3ccco3)n2C)s1 (configuration not stated) | . | . | . | .
COc1cc2c(cc1OC)CC(=O)NC=C2 | . | . | . | .
Cn1ncc(Br)c1C(=O)N1CCc2ccccc21 | . | . | . | .
COc1ccc(CN2C(=O)C(Cc3ccccc3)Nc3ncnc(N4CCCCC4)c32)cc1 (configuration not stated) | 5.2µM | / | 12µM | /
O=C(Nc1ccc2nn(-c3ccccc3)nc2c1)c1ccc2c(c1)OCCO2 | . | . | . | .
O=C(Nc1cccc2c1CCCC2)c1ccc(Br)o1 | . | . | . | .
CCn1c(C)nnc1SCC(=O)NC1CCCC1 | . | . | . | .
O=C(Nc1cccc2ccccc12)c1ccc(Br)o1 | . | . | 15µM | .
CC(Oc1cc2oc(=O)c3c(c2cc1Cl)CCC3)C(=O)NC1CC(C)(C)NC(C)(C)C1 (configuration not stated) | 13.1µM | . | ? | .
Cc1ccccc1SCC(=O)Nc1cc(S(=O)(=O)N2CCOCC2)ccc1N1CCOCC1 | 8.28µM | . | ? | .
Cc1nc(NCCc2ccccc2)sc1C(=O)N(C)C | . | 36.5 | . | 57.6
CCCn1c(-c2ccc[nH]c2=O)nc2cc(C)c(C)cc21 | . | 38 | . | 72
CN(C)c1ccc(C(C(=O)NCC2CCCO2)N(C(=O)c2snc(C(N)=O)c2N)c2ccccc2)cc1 (configuration not stated) | 2.9µM | . | . | .
COc1ccccc1C(=O)NCC(=O)NCC1(N2CCCCC2)CCCCC1 | . | / | . | /
COc1ccc(OC)c(NC(=O)CSc2ccc(-c3ccco3)nn2)c1 | . | . | ? | .
SMILES | Pf growth 48h | CHX counter | Pf growth 96h | Shiga inhibitor
N#C/C(=C\Nc1ccc2c(c1)OCCO2)c1nc(-c2ccccc2)cs1 | . | . | . | .
CCc1ccccc1Nc1nc2ccccc2n1CC | ? | . | . | .
CCC(C)NC(=O)Cc1ccc(-c2ccccc2)cc1 (configuration not stated) | . | 23.1 | . | .
CC(NC(=O)C(=O)N1CCCCC1)C(c1cccs1)N1CCN(C)CC1 (configuration not stated) | . | . | ? | .
Cc1onc(-c2c(Cl)cccc2Cl)c1C(=O)N1CCc2ccccc2C1 | 10.4µM | . | 7.38µM | .
C/C(=N\NC(=O)c1cc(C)[nH]n1)c1cccs1 | . | . | . | 58.9
Cc1ccc(CC(=S)N2CCOCC2)cc1 | . | . | 13µM | .
COc1ccc(CNC(=O)CSc2n[nH]c(C)c2[N+](=O)[O-])cc1 | . | . | . | .
CCCNC(=O)N1c2ccccc2Sc2ccccc21 | ? | . | ? | .
Cc1ccc(SCC(=O)Nc2ccc(-c3nc4ccccc4[nH]3)cc2)cc1 | 12µM | . | . | .
COc1ccc(/C=C(/NC(=O)c2ccccc2)C(=O)NC2CCS(=O)(=O)C2)cc1 (configuration not stated) | . | . | . | .
Cc1ccc(CN2C(=O)C(Cc3ccccc3)Nc3ncnc(N4CCN(c5ccccc5)CC4)c32)cc1 (configuration not stated) | 1.9µM | / | 4.7µM | /
O=C(O)c1ccc(NC(=O)c2cn(-c3ccccc3)nc2-c2cccc(Cl)c2)cc1 | . | . | 11.7µM | .
CCCc1ccc(C(=O)NNc2ccc(F)cc2)cc1 | . | 17.4 | . | .
O=C(COC(=O)C1(c2ccccc2)CC1)N1CCN(c2ccc(F)cc2)CC1 | . | . | 10µM | .
CCc1ccccc1NC(=O)COc1ccc(C(=S)N2CCCC2)cc1 | ? | . | . | .
Cc1onc(-c2c(Cl)cccc2Cl)c1/C(N)=N/OC(=O)C(C)(C)C | 11.7µM | . | 8.28µM | .
COc1cc(NC(=O)Nc2ccc3c(c2)OCO3)cc(OC)c1OC | . | . | . | .
O=C1OC(c2ccccc2)/C(=C(/O)c2ccccc2)C1=O (configuration not stated) | / | 39.3 | . | 101.4
COc1ccc(C(=O)NNC(=O)c2ccc3ccccc3n2)cc1 | . | / | . | /
CSc1nnc(C2CCN(CC(=O)Nc3ccccc3N3CCOCC3)CC2)n1C(C)C | ? | . | . | .
O=[N+]([O-])c1ccc(C(O)CN=Cc2ccc(O)cc2O)cc1 (configuration not stated) | . | . | . | .
O=C(c1cc2cc(C(F)(F)F)ccc2s1)N1CCOCC1 | . | 36 | . | 84
CC(C)Cn1c(-c2csc3c2CCCC3)n[nH]c1=S | 11.7µM | . | ? | .
CCCCN1C(=O)/C(=C2/Sc3ccccc3N2C)S/C1=N\c1ncn[nH]1 | 7.38µM | . | . | .
SMILES | Pf growth 48h | CHX counter | Pf growth 96h | Shiga inhibitor
CC1CCc2cc(F)cc3c(O)c(C(=O)NCCN(C)C)c(=O)n1c23 (configuration not stated) | . | . | 9.28µM | .
Cc1onc(-c2ccccc2)c1C(=O)N(Cc1ccco1)Cc1cccs1 | . | . | ? | .
COc1ccc(CNC(=O)c2[nH]c(C)c(C(C)=O)c2C)cc1 | 15µM | . | ? | .
O=C(NCC(=O)N(c1ccccc1)C(C(=O)NC1CCCCC1)c1cccnc1)c1ccco1 (configuration not stated) | . | . | ? | .
CCN(Cc1ccccc1)C(=O)C1CCN(C(=O)Nc2ccccc2)CC1 | ? | . | ? | .
O=C(CC(c1ccccc1)c1ccco1)Nc1nccs1 (configuration not stated) | 10µM | . | 9.3µM | .
COc1cc(NC(=O)C2Cc3ccccc3CN2S(C)(=O)=O)cc(OC)c1 (configuration not stated) | . | . | 1.85µM | .
c1cc(CNC2=NCCCCC2)ccn1 | . | . | / | .
Cc1cccc(NC(=O)CCS(=O)(=O)c2cccc3nsnc23)c1C | ? | . | ? | .
O=C(NC1=NCCS1)c1ccc(C(F)(F)F)cc1 | . | 34 | . | 96
CC(=NCCc1ccccc1)C1=C(O)CSC1=O | . | 27.8 | . | .
COC(=O)NNC(=S)NCc1ccccc1 | . | . | . | .
CCCCN=C1NN=C(c2cc3ccccc3o2)CS1 | ? | 41 | 13µM | 53
Cc1nc(C(=O)NC2CCCCC2)sc1C1(C)CC(c2cccc([N+](=O)[O-])c2)=NO1 (configuration not stated) | ? | . | ? | .
